In PubChem BioAssay AID1117288 (Broad Institute, 2014):
Potency and affinity values are given separately. Results filed as inconclusive are left out. The source made the active and inactive calls.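 Rule for the calls: active = compound whose fitted half-inhibition dose sits at or below twice its top tested dose in every test run; inconclusive = test runs disagree, or every run is unclear; inactive = inactive in every test run.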

Molecular target: Leucyl-cystinyl aminopeptidase (Mus musculus) (UniProt Q8C129)
Sequence (Q8C129 whole entry, looked up): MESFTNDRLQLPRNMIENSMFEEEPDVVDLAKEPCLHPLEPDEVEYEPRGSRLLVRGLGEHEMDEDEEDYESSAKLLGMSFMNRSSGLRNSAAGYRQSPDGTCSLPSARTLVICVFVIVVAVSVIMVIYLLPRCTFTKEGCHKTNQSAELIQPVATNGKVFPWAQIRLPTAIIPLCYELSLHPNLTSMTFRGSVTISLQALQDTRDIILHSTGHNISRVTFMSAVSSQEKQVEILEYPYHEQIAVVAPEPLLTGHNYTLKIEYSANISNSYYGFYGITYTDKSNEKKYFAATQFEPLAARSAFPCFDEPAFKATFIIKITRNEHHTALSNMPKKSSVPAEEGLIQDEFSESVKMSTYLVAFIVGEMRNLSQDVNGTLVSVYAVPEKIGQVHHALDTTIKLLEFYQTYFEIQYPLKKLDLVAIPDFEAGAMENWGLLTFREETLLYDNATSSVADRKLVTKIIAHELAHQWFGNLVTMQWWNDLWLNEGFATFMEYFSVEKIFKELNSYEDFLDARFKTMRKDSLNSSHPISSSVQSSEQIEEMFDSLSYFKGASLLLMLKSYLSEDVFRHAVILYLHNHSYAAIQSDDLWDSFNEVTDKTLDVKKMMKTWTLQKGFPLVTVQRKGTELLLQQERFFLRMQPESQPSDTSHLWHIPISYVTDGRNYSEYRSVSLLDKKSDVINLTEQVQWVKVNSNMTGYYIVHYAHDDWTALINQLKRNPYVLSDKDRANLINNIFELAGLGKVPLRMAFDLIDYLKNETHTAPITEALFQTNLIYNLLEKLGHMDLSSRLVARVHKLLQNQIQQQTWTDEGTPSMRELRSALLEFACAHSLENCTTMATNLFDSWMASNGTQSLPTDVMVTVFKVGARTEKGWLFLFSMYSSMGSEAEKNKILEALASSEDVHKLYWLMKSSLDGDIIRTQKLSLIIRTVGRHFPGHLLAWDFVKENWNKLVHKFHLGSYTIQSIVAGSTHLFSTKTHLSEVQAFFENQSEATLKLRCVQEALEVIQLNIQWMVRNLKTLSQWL
Test: mouse IRAP aminopeptidase activity inhibition – biochemical, dry powder samples, set 3, selectivity assay for ERAP1 modulator project, dose response (AID 1117288)
Conditions: purified IRAP enzyme, Leu-AMC fluorescence, 1 h; series mostly up to 50 µM; activity change, negative = inhibition: at the top concentration

Activity change, negative = inhibition, inactive:
COC(=O)c1ccc(OC)c(S(=O)(=O)Nc2cc(C(F)(F)F)ccc2N2CCCCC2)c1 16.9%, COc1ccc(C(=O)O)cc1S(=O)(=O)Nc1cc(C(F)(F)F)ccc1N1CCN(C)CC1 26.8%, O=C(O)c1ccc(Cl)c(S(=O)(=O)Nc2cc(C(F)(F)F)ccc2N2CCCCC2)c1 17.3%, COc1ccc(C(=O)O)cc1S(=O)(=O)Nc1cc(C)ccc1N1CCCCC1 -13.8%, COc1ccc(C(=O)O)cc1S(=O)(=O)N(C)c1cc(C(F)(F)F)ccc1N1CCCCC1 5.09%, COc1ccc(C(=O)O)cc1S(=O)(=O)N1CCN(c2ccc(C(F)(F)F)cc2N)CC1 14.3%, COc1ccc(C(=O)O)cc1S(=O)(=O)Nc1cccc(N2CCCCC2)c1C(F)(F)F 13.9%, COc1ccc(C(=O)O)cc1S(=O)(=O)Nc1cc(C(F)(F)F)ccc1N(C)C 3.47%, COc1ccc(C(=O)O)cc1S(=O)(=O)Nc1ccc(N2CCCCC2)cc1C(F)(F)F 9.65%, O=C(O)c1cc(F)cc(S(=O)(=O)Nc2cc(C(F)(F)F)ccc2N2CCCCC2)c1 -0.991%, COc1ccc(C(=O)O)cc1S(=O)(=O)Nc1ccccc1N1CCCCC1 3.15%, Cc1ccc(C(=O)O)cc1S(=O)(=O)Nc1cc(C(F)(F)F)ccc1N1CCCCC1 -2.16%, O=C(O)c1ccc(Br)c(S(=O)(=O)Nc2cc(C(F)(F)F)ccc2N2CCCCC2)c1 -5.39%, Cc1ccc(S(=O)(=O)Nc2cc(C(F)(F)F)ccc2N2CCCCC2)cc1C(=O)O 0.616%, O=C(O)c1cccc(S(=O)(=O)Nc2cc(C(F)(F)F)ccc2N2CCCCC2)c1 22.7%, COc1ccc(C(=O)O)cc1S(=O)(=O)Nc1cc(F)ccc1N1CCCCC1 13.7%, COc1ccc(C(=O)O)cc1S(=O)(=O)Nc1cc(C(F)(F)F)ccc1N1CCOCC1 28.6%

outcome, inactive:
COc1ccc(C(=O)O)cc1S(=O)(=O)Nc1cc(C(F)(F)F)ccc1N1CCCCC1
